Measurements taken from PubChem BioAssay AID651629 (Sanford-Burnham Center for Chemical Genomics, 2012).
This is one part of the list. Active and inactive are the calls of the source.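 The calls were made as follows: active = mean inhibition across replicates of 40% or more; inactive = mean inhibition below 40%.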

Assay: TAG lipid buildup inhibition in H9c2 – cell-based, single concentration, Nile Red fluorescence, confirmation (AID 651629);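 also: plate controls were DMSO only wells for no effect and Triacsin C treated wells for full effect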
Settings: H9c2 lipid accumulation, at 12.5 µM, stronger effect = higher value, cells loaded with 200 µM oleic acid

SMILES | inhibition
COc1ccc(CC(=O)Nc2ccc(-c3nnc(-c4ccc(C)cc4)o3)cc2)cc1 | 57.6% (active)
O=C(CSc1nc2ccc(Nc3nc(N4CCOCC4)nc(N4CCOCC4)n3)cc2s1)NCc1ccco1 | 65.5% (active)
COc1ccc(S(=O)(=O)N2CCc3ccccc32)cc1C(=O)Nc1cc(S(C)(=O)=O)ccc1Cl | 16.4% (inactive)
Cc1ccc(Sc2cc(N3CCOCC3)nc(-c3ccccc3)n2)cc1 | 62.5% (active)
CCCC(=O)Nc1nc2ccc(NC(=O)c3c(F)c(F)c(OC)c(F)c3F)cc2s1 | 69% (active)
COc1ccc2sc(-c3ccc(N(C)C)cc3)c(C#CCO)c2c1 | 85.7% (active)
CN(C)CC(O)COc1ccc(C(C)(C)c2ccc(OCC(O)CN(C)C)cc2)cc1 (stereo unspecified) | 20.9% (inactive)
CCOC(=O)N1CCN(C(=O)c2ccccc2N(Cc2ccccc2)S(=O)(=O)c2ccc(OC)cc2)CC1 | 64.1% (active)
O=C(Cc1cccc2ccccc12)Nc1ccc2oc(-c3ccccc3)nc2c1 | 25.7% (inactive)
CC(C)C(=O)N1CCC2(CC1)Oc1ccc(F)cc1C(=O)C21CC(c2ccccc2)=NO1 (stereo unspecified) | -2.17% (inactive)
Cc1ccc(/C=N/NC(=S)Nc2cccc(S(=O)(=O)N(C)C)c2)o1 | 20.8% (inactive)
Cc1ccccc1OCC(=O)Nc1ccc(N2CCN(C(=O)C(C)C)CC2)c(Cl)c1 | 7.1% (inactive)
C/C(=N\Nc1ccc(Cl)nn1)c1ccccc1O | 66.4% (active)
Cc1cc(NC(=O)CSc2nc(C(C)C)nc3sc4c(c23)CCC(C)C4)no1 (stereo unspecified) | 51.7% (active)
CCCOC(=O)c1[nH]c2c(c1C)C(=O)CC(c1cccs1)C2 (stereo unspecified) | 35.2% (inactive)
COc1ccccc1NC1=NC(c2ccc(Cl)cc2)N=C(N)N1 (stereo unspecified) | 74.9% (active)
CC1(c2ccccc2)CC(C)(C)N(C(=O)c2cc([N+](=O)[O-])cc([N+](=O)[O-])c2)c2ccccc21 (stereo unspecified) | 62.2% (active)
CCCCN1C(=O)/C(=C/C=C2/C=Cc3ccccc3N2CC)SC1=S | 127% (active)
Cc1cc(N/N=C\c2ccc(Br)cc2)nc(-n2nc(C)cc2C)n1 | 58.6% (active)
O=C(Nc1ccc(-c2csc(Nc3cccc(C(F)(F)F)c3)n2)cc1)c1cccc(C(F)(F)F)c1 | 66% (active)
COC(C[C@H](O)CC(=O)COCc1ccccc1)OC | -3.23% (inactive)
CCOCCC(=O)Nc1ccc2c(c1)c(=O)n(C)n2-c1ccc2ccccc2c1 | 47.5% (active)
COc1ccc2sc(-c3ccc(S(C)(=O)=O)cc3)c(C#Cc3cncn3C)c2c1 | 74.2% (active)
CC(=O)c1cccc(-c2ccc(CN3C(CC(C)C)C(=O)N(Cc4cn(CC5CCCCC5)nn4)CCS3(=O)=O)cc2)c1 (stereo unspecified) | 47% (active)
CN(/N=C/c1ccccc1)C(=S)c1ccccc1 | 12.5% (inactive)
Oc1cccc2cc(-c3ccncc3)cnc12 | 71.1% (active)
